Data from the supplement of paper PMC13392028.
Over roughly 4,100 sequences, “RBNS R-value (6-mer enrichment in protein-bound RNA vs input library)” has its median near 0.96; the highest 2% begin near 2.4. Only a selection was taken, and the highest values are over-represented in it overall.

System: PyIESI-1 RRM domain (Plasmodium yoelii PY17X_0911200 aa 795-956, GST fusion)
Assay: RBNS R-value (6-mer enrichment in protein-bound RNA vs input library) (ratio); higher = stronger binding preference; the methods of the paper give 50 / 100 / 500 nM protein instead
Method: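 RNA Bind-n-Seq: recombinant GST-tagged IESI-1 RRM domain was incubated at room temperature with a random 40-nt in vitro transcribed RNA library at 250, 500 or 1000 nM protein. Bound RNA was pulled down on glutathione beads and sequenced. R-value is the enrichment of each 6-mer in the bound RNA relative to the input library. Each 6-mer sits inside the random 40-mer context, not as an isolated oligo. Values are replicate 1 only.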

| Sequence | RBNS R-value (protein concentration: 250 nM) | RBNS R-value (protein concentration: 500 nM) | RBNS R-value (protein concentration: 1000 nM) |
| --- | --- | --- | --- |
| AAUUGU | 0.811 | 0.836 | 0.821 |
| UUGACA | 1.57 | 1.54 | 1.56 |
| AACCUG | 1.37 | 1.36 | 1.38 |
| UUGAUA | 4.42 | 4.38 | 4.81 |
| CUUAGA | 0.933 | 0.948 | 0.93 |
| UUGAUU | 7.23 | 6.65 | 6.84 |
| CUUGAC | 1.61 | 1.59 | 1.61 |
| GAGGAC | 1.09 | 1.06 | 1.02 |
| UCUGAC | 1.13 | 1.12 | 1.13 |
| CAUGAU | 5.84 | 5.36 | 5.72 |
| GGGGGA | 1.03 | 1.05 | 1.01 |
| AACCAG | 0.915 | 0.9 | 0.923 |
| AGUGUA | 0.664 | 0.68 | 0.657 |
| GAACCU | 1.11 | 1.1 | 1.07 |
| CUCUGA | 1.97 | 1.91 | 1.94 |
| ACACUC | 1.07 | 1.05 | 1.07 |
| UCGAAU | 0.871 | 0.871 | 0.846 |
| UCGCGU | 0.843 | 0.85 | 0.835 |
| ACUGAC | 1.18 | 1.16 | 1.18 |
| UUUGAA | 1.15 | 1.15 | 1.13 |

| Sequence | RBNS R-value (protein concentration: 250 nM) | RBNS R-value (protein concentration: 500 nM) | RBNS R-value (protein concentration: 1000 nM) |
| --- | --- | --- | --- |
| AUUCGG | 1.21 | 1.23 | 1.22 |
| UCUGGC | 1.18 | 1.18 | 1.17 |
| UAGAUC | 0.818 | 0.834 | 0.838 |
| CUGCAU | 0.892 | 0.929 | 0.917 |
| CGAUUC | 2.08 | 2.12 | 2.24 |
| GCGACC | 1.08 | 1.08 | 1.09 |
| CAUGUU | 0.726 | 0.757 | 0.737 |
| GGUGAC | 1.01 | 1.04 | 0.983 |
| CAGUGA | 1.6 | 1.58 | 1.62 |
| GAUUGU | 1.51 | 1.5 | 1.51 |
| CCCUCC | 1.15 | 1.13 | 1.17 |
| GAUUUC | 3.38 | 3.2 | 3.32 |
| AUGAUG | 8.6 | 7.43 | 7.47 |
| GUUGAC | 1.02 | 1.02 | 1.01 |
| AAUGUA | 0.646 | 0.662 | 0.639 |
| UCCUCG | 0.965 | 0.991 | 0.988 |
| GGGCCG | 1 | 1.01 | 0.999 |
| AUUGAU | 5.75 | 5.29 | 5.52 |
| CCGAUG | 2.44 | 2.4 | 2.5 |
| CUUGAU | 4.89 | 4.7 | 4.93 |

| Sequence | RBNS R-value (protein concentration: 250 nM) | RBNS R-value (protein concentration: 500 nM) | RBNS R-value (protein concentration: 1000 nM) |
| --- | --- | --- | --- |
| UGGCCA | 1.26 | 1.22 | 1.24 |
| CUAAGC | 0.741 | 0.738 | 0.733 |
| UGUGAC | 1.17 | 1.18 | 1.16 |
| CGUCGU | 0.673 | 0.674 | 0.653 |
| GUUGAU | 4.02 | 3.81 | 3.96 |
| AUGAUA | 4.79 | 4.63 | 5.14 |
| UCUGAA | 1.01 | 1.03 | 0.99 |
| UGUUUC | 0.901 | 0.972 | 0.97 |
| CGUACU | 0.773 | 0.765 | 0.73 |
| UACAGC | 0.713 | 0.73 | 0.722 |
| GCGGGC | 1.09 | 1.09 | 1.07 |
| AGAUUA | 1.09 | 1.16 | 1.25 |
| AUGCAG | 1.15 | 1.16 | 1.18 |
| CAUUGC | 1.1 | 1.11 | 1.11 |
| UAUGUC | 0.642 | 0.672 | 0.661 |
| CGAUGC | 2.07 | 2.1 | 2.31 |
| CGUGAG | 0.911 | 0.913 | 0.868 |
| CUCGGA | 0.971 | 0.974 | 0.939 |
| GAUGGC | 3.56 | 3.12 | 3.1 |
| UAUGAC | 0.93 | 0.947 | 0.974 |
